# From the supplement of paper PMC9135407
# “And” between values parts separate entries of the source, which are not always exact repeats. Identical values can stand only once. Counter-ions that a name gives are not always drawn. Hit rate of the full screen: of about 5,800 compounds, about 620 (11%) showed activity. Only a selection was taken, and actives are over-represented in it overall. Unmarked numbers belong to inactive results.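 Rule for the calls: active = score above a cut-off or among the top three wells of a plate; in these data no inactive exceeds 0.85.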
# System: primary human hepatic stellate cells (donor 1)
# Assay: scaled lipid accumulation score (0 = DMSO-like, 1 = nortriptyline-like); higher = stronger HSC inactivation (lipid re-accumulation), active = hit call of the paper
# Conditions: 48 h
# Description: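 Primary lipid accumulation screen in primary human hepatic stellate cell myofibroblasts (donor 1, passage 8) in 384-well plates. 100 nL of library compound was pin-transferred into 30 µL medium in duplicate, and cells were treated for 48 h. The 'Scaled' score combines distance from plate baseline, toxicity and reproducibility penalties, and is normalised to nortriptyline (positive) and DMSO (negative) controls on each plate. A hit is defined as scaled >0.85 or among the top 3 wells per plate.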
# [1] = library stock concentration: 1 mM
# [2] = library stock concentration: 3.33 mM
# [3] = library stock concentration: 10 mM
# [4] = library stock concentration: 80 uM
# [5] = library stock concentration: 400 uM
# [6] = library stock concentration: 2 mM
compound,measurement,setting,value
CCCCC/C=C\C/C=C\C/C=C\C/C=C\CCCCCC(=O)O [Adrenic Acid],scaled lipid accumulation score,[1],≤ 0
O=C(Nc1ccccc1-c1cn2c(CN3CCNCC3)csc2n1)c1cnc2ccccc2n1,scaled lipid accumulation score,[2],0.121
same,scaled lipid accumulation score,[3],0.384
CCOC(=O)[C@H](CCc1ccccc1)N[C@@H](C)C(=O)N1[C@H](C(=O)O)C[C@H]2CCCC[C@@H]21 [Trandolapril],scaled lipid accumulation score,[3],0.059 and 0.177
CCCCCC(=O)/C=C/[C@@H]1[C@@H](CCCCCCC(=O)O)[C@@H](O)C[C@H]1O [15-keto Prostaglandin F1.alpha.],scaled lipid accumulation score,[1],≤ 0
Cc1cnc(CNC(=O)c2c(=O)c3ccc(N4CCCN(C)CC4)nc3n3c2sc2ccccc23)cn1,scaled lipid accumulation score,[4],≤ 0
same,scaled lipid accumulation score,[5],≤ 0
same,scaled lipid accumulation score,[6],≤ 0
same,scaled lipid accumulation score,[3],≤ 0
CC(CN(C)C)CN1c2ccccc2Sc2ccccc21.O=C(O)C(O)C(O)C(=O)O (configuration not stated) [Trimeprazine tartrate],scaled lipid accumulation score,library stock concentration: 4.5 mM,0.915 (active)
COc1ccc2c(c1)N(C[C@H](C)CN(C)C)c1ccccc1S2 [Methotrimeprazine maleat salt],scaled lipid accumulation score,,0.642
CCOC(=O)[C@H](CCc1ccccc1)N[C@H]1CCc2ccccc2N(CC(=O)O)C1=O [Benazepril HCl],scaled lipid accumulation score,[2],≤ 0
same,scaled lipid accumulation score,[3],≤ 0
CCOC(=O)[C@H](CCc1ccccc1)N[C@H]1CCc2ccccc2N(CC(=O)O)C1=O [Benazepril hydrochloride],scaled lipid accumulation score,[3],≤ -0.027 and 0.038
CC(CN(C)C)CN1c2ccccc2CCc2ccccc21.O=C(O)/C=C\C(=O)O (configuration not stated) [Trimipramine maleate],scaled lipid accumulation score,[3],0.877 (active)
CCOC(=O)[C@H](CCc1ccccc1)N[C@H]1CCc2ccccc2N(CC(=O)O)C1=O,scaled lipid accumulation score,[3],≤ 0
CC(CN(C)C)CN1c2ccccc2CCc2ccccc21 (configuration not stated) [Trimipramine maleate salt],scaled lipid accumulation score,,0.27
CC(CN(C)C)CN1c2ccccc2Sc2ccccc21 (configuration not stated) [Trimeprazine tartrate],scaled lipid accumulation score,,0.689
same,scaled lipid accumulation score,[3],0.834
CC(CN(C)C)CN1c2ccccc2CCc2ccccc21 (configuration not stated) [Trimipramine maleate],scaled lipid accumulation score,library stock concentration: 4.9 mM,0.715
same,scaled lipid accumulation score,[3],0.647
COc1ccc(-c2oc3c(CC=C(C)C)c(O[C@@H]4O[C@H](CO)[C@@H](O)[C@H](O)[C@H]4O)cc(O)c3c(=O)c2O[C@@H]2O[C@@H](C)[C@H](O)[C@@H](O)[C@H]2O)cc1 [Icariin],scaled lipid accumulation score,[2],0.048
same,scaled lipid accumulation score,[3],≤ 0
COc1ccc(-c2oc3c(CC=C(C)C)c(O[C@@H]4O[C@H](CO)[C@@H](O)[C@H](O)[C@H]4O)cc(O)c3c(=O)c2O[C@@H]2O[C@@H](C)[C@H](O)[C@@H](O)[C@H]2O)cc1,scaled lipid accumulation score,[3],≤ 0
CCCCC[C@H](O)/C=C/[C@H]1[C@H](O)CC(=O)[C@@H]1C/C=C\CCCC(=O)OCC(O)CO (some centres not stated) [Prostaglandin E2-1-glyceryl ester],scaled lipid accumulation score,[1],≤ 0
CCCCC[C@H](O)/C=C/[C@@H]1[C@@H](C/C=C\CCCC(=O)NCC)[C@@H](O)C[C@H]1O [Prostaglandin F2.alpha. ethyl amide],scaled lipid accumulation score,[1],≤ 0
CCCCCCCCCCCCCCOc1ccc(C(=O)O)o1,scaled lipid accumulation score,[1],0.036
COc1ccc(-c2cnc3c(-c4ccsc4)cnn3c2)cc1 [VEGF Receptor 2 Kinase Inhibitor IV],scaled lipid accumulation score,[2],≤ 0
Cc1ccc(S(=O)(=O)C=CC#N)cc1,scaled lipid accumulation score,[2],0.718
same,scaled lipid accumulation score,[3],0.445
CC(C)(C)c1ccc(S(=O)(=O)/C=C/C#N)cc1 [listing 1 of 2 here],scaled lipid accumulation score,[3],1.12 (active)
"CC(C)(C)c1ccc(S(=O)(=O)Nc2ccc(-n3ccnc3)cc2)cc1 [Stem-Cell Factor/c-Kit Inhibitor, ISCK03]",scaled lipid accumulation score,[2],≤ 0
Cc1ccc(S(=O)(=O)/C=C/C#N)cc1 [listing 1 of 2 here],scaled lipid accumulation score,[3],0.931 (active)
CC(C)(C)c1ccc(S(=O)(=O)/C=C/C#N)cc1 [listing 2 of 2 here],scaled lipid accumulation score,[3],0.172
Cc1ccc(S(=O)(=O)/C=C/C#N)cc1 [listing 2 of 2 here],scaled lipid accumulation score,[4],≤ -0.001
same,scaled lipid accumulation score,[5],≤ -0.001
same,scaled lipid accumulation score,[6],0.813
same,scaled lipid accumulation score,[2],0.807
same,scaled lipid accumulation score,[3],0.729 and 0.437
same,scaled lipid accumulation score,library stock concentration: 24.1 mM,0.648
Cc1cc2c(C(=O)NCC(C)c3ccccc3)c(O)c(O)cc2c(O)c1-c1c(C)cc2c(C(=O)NCC(C)c3ccccc3)c(O)c(O)cc2c1O (configuration not stated) [Sabutoclax],scaled lipid accumulation score,[2],0.768
same,scaled lipid accumulation score,[3],0.582
COc1cc(CCc2cc(NC(=O)c3ccc(N4CC(C)NC(C)C4)cc3)n[nH]2)cc(OC)c1 (configuration not stated),scaled lipid accumulation score,[4],≤ -0.016
same,scaled lipid accumulation score,[5],≤ -0.016
same,scaled lipid accumulation score,[6],0.369
same,scaled lipid accumulation score,[2],0.476
same,scaled lipid accumulation score,[3],0.5
CC(Cc1ccccc1)Nc1ncnc2c1ncn2C1OC(CO)C(O)C1O (stereo not drawn) [R(-)-N6-(2-Phenylisopropyl)adenosine],scaled lipid accumulation score,[3],≤ -0.055
N#Cc1c(O)c2c(-c3ccc(-c4ccccc4O)cc3)csc2[nH]c1=O,scaled lipid accumulation score,[2],0.004
same,scaled lipid accumulation score,[3],≤ 0 and 0.001
CC1(C)S[C@@H]2[C@H](NC(=O)COc3ccccc3)C(=O)N2[C@H]1C(=O)O [Penicillin V],scaled lipid accumulation score,[3],≤ 0
CC1(C)S[C@@H]2[C@H](NC(=O)COc3ccccc3)C(=O)N2[C@H]1C(=O)O [Penicillin v potassium],scaled lipid accumulation score,library stock concentration: 5.1 mM,0.003
same,scaled lipid accumulation score,[3],≤ 0
Cc1ccc(Sc2cncc3sc(C(N)=O)cc23)cc1,scaled lipid accumulation score,[2],0.183
same,scaled lipid accumulation score,[3],0.478 and 0.373
CCOC(=O)CCC(=O)O[C@H]1[C@H](O[C@@H]2[C@@H](C)[C@H](O[C@H]3C[C@@](C)(OC)[C@@H](O)[C@H](C)O3)[C@@H](C)C(=O)O[C@H](CC)[C@@](C)(O)[C@H](O)[C@@H](C)C(=O)[C@H](C)C[C@@]2(C)O)O[C@H](C)C[C@@H]1N(C)C [Erythromycin ethylsuccinate],scaled lipid accumulation score,library stock concentration: 2.3 mM,≤ -0.001
same,scaled lipid accumulation score,[3],≤ 0
CCOC(=O)CCC(=O)O[C@H]1[C@H](O[C@@H]2[C@@H](C)[C@H](O[C@H]3C[C@@](C)(OC)[C@@H](O)[C@H](C)O3)[C@@H](C)C(=O)O[C@H](CC)[C@@](C)(O)[C@H](O)[C@@H](C)C(=O)[C@H](C)C[C@@]2(C)O)O[C@H](C)C[C@@H]1N(C)C [Eryped],scaled lipid accumulation score,[3],≤ 0
Cl.Cl.c1ccc2c(NCCCCCCCNc3c4c(nc5ccccc35)CCCC4)c3c(nc2c1)CCCC3 [bis(7)-Tacrine],scaled lipid accumulation score,[1],1.11 (active)
Nc1c2c(nc3ccccc13)CCCC2 [Tacrine hydrochloride],scaled lipid accumulation score,[3],0.064
Nc1c2c(nc3ccccc13)CCCC2,scaled lipid accumulation score,library stock concentration: 9.7 mM,0.039
Nc1c2c(nc3ccccc13)CCCC2O (configuration not stated) [Hydroxytacrine maleate],scaled lipid accumulation score,library stock concentration: 9.3 mM,≤ -0.006
same,scaled lipid accumulation score,[3],0.056
Nc1c2c(nc3ccccc13)CCCC2 [Tacrine (hydrochloride)],scaled lipid accumulation score,[1],0.026
"Nc1c2c(nc3ccccc13)CCCC2 [9-Amino-1,2,3,4-tetrahydroacridine hydrochloride]",scaled lipid accumulation score,[3],0.401
"CCCCCC(=O)CC[C@H]1C=CC(=O)[C@@H]1C/C=C\CCCC(=O)O [13,14-dihydro-15-keto Prostaglandin A2]",scaled lipid accumulation score,[1],≤ 0
CCCCC[C@H](O)/C=C/[C@H]1C2CC(CO2)[C@@H]1C/C=C/CCCC(=O)O (some centres not stated),scaled lipid accumulation score,[1],≤ 0
CCCCC[C@](C)(O)/C=C/[C@@H]1[C@@H](C/C=C\CCCC(=O)O)[C@@H](O)C[C@H]1O [15(S)-15-methyl Prostaglandin F2.alpha.],scaled lipid accumulation score,[1],≤ 0
"CCCCC/C=C\C/C=C\CC1OC1C/C=C\CCCC(=O)O (configuration not stated) [8,9-Epoxyeicosatrienoic acid]",scaled lipid accumulation score,library stock concentration: 100 uM,≤ -0.021
CNC(=O)c1cc(Oc2ccc(NC(=O)Nc3ccc(Cl)c(C(F)(F)F)c3)cc2)ccn1 [Sorafenib],scaled lipid accumulation score,[2],≤ 0
same,scaled lipid accumulation score,[3],≤ 0
"CNC(=O)c1cc(Oc2ccc(NC(=O)Nc3ccc(Cl)c(C(F)(F)F)c3)cc2)ccn1 [Sorafenib (Nexavar, BAY43-9006) (10 mM)]",scaled lipid accumulation score,[3],1.21 (active)
CNC(=O)c1cc(Oc2ccc(NC(=O)Nc3ccc(Cl)c(C(F)(F)F)c3)c(F)c2)ccn1 [Regorafenib],scaled lipid accumulation score,[4],≤ -0.016
same,scaled lipid accumulation score,[5],0.033
same,scaled lipid accumulation score,[6],≤ -0.016
same,scaled lipid accumulation score,[3],≤ -0.016
CNC(=O)c1cc(Oc2ccc(NC(=O)Nc3ccc(Cl)c(C(F)(F)F)c3)cc2)ccn1 [Sorafenib Tosylate],scaled lipid accumulation score,[2],0.005
same,scaled lipid accumulation score,[3],≤ 0
"CNC(=O)c1cc(Oc2ccc(NC(=O)Nc3ccc(Cl)c(C(F)(F)F)c3)cc2)ccn1 [Sorafenib  (Nexavar, BAY43-9006) (2 mM)]",scaled lipid accumulation score,[6],0.299
CNC(=O)c1cc(Oc2ccc(NC(=O)Nc3ccc(Cl)c(C(F)(F)F)c3)c(F)c2)ccn1 [Regorafenib (BAY 73-4506)],scaled lipid accumulation score,[2],≤ 0
same,scaled lipid accumulation score,[3],≤ 0
"CNC(=O)c1cc(Oc2ccc(NC(=O)Nc3ccc(Cl)c(C(F)(F)F)c3)cc2)ccn1 [Sorafenib  (Nexavar, BAY43-9006) (0.4 mM)]",scaled lipid accumulation score,[5],0.021
CNC(=O)c1cc(Oc2ccc(NC(=O)Nc3ccc(Cl)c(C(F)(F)F)c3)cc2)ccn1,scaled lipid accumulation score,[4],0.04
same,scaled lipid accumulation score,[5],0.075
same,scaled lipid accumulation score,[6],≤ 0
same,scaled lipid accumulation score,[3],0.672
CC1(C(=O)O)NCCc2cc(O)c(O)cc21 (configuration not stated) [Salsolinol-1-carboxylic acid],scaled lipid accumulation score,[3],0.05
